From PubChem BioAssay AID1159580 (chemical genetic matrix, 2015)
Where “and” joins values, the source holds several entries; their conditions need not be identical. Equal entries are not always repeated. The campaign covered roughly 5,500 compounds. About 2,000 (36%) were called active. About 18% were inconclusive and are not listed. No stated cut-off is given here; in the data, active means normalized growth mostly below about 0.91 (no sharp cut-off); inconclusive means no clear call, values can overlap the other calls; inactive means mostly above about 0.92. The list shows a part of the results.

Assay: chemical genetic growth profiling, strain panel (AID 1159580);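 further: tested at 20 µM; growth read once vehicle control cultures reached saturation at 30 °C; 1 = growth at the plate median or of vehicle wells; lower values mean less growth of the strain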
Details: S. cerevisiae deletion strains, growth OD

Measured: normalized growth

C=CC(C1=CC(=O)C(OC)=CC1=O)c1ccc(O)cc1 (configuration not stated)
inactive: locus YAL013W, strain DEP1, active compounds read low 1.04 | locus YAL021C, strain ccr4, active compounds read low 1.03 | locus YAL026C, strain drs2, active compounds read low 0.977 | locus YAL030W, strain snc1, active compounds read low 1.01 | locus YBL061C, strain skt5, active compounds read low 0.996 | locus YBR009C, strain hhf1, active compounds read low 0.99 | locus YBR021W, strain FUR4, active compounds read low 1.04 | locus YBR023C, strain chs3, active compounds read low 0.992 | locus YBR171W, strain sec66, active compounds read low 1.02 | locus YBR229C, strain ROT2, active compounds read low 0.945 | locus YBR231C, strain swc5, active compounds read low 0.989 | locus YBR279W, strain paf1, active compounds read low 1 | locus YCL011C, strain gbp2, active compounds read low 0.998 | locus YCL016C, strain dcc1, active compounds read low 0.99 | locus YCL029C, strain bik1, active compounds read low 0.987 | locus YCL069W, strain vba3, active compounds read low 1.01 | locus YCR088W, strain abp1, active compounds read low 1.02 | locus YDL005C, strain med2, active compounds read low 0.999 | locus YDL035C, strain GPR1, active compounds read low 0.974 | locus YDL040C, strain nat1, active compounds read low 0.999 | locus YDL074C, strain BRE1, active compounds read low 0.987 | locus YDL101C, strain DUN1, active compounds read low 0.986 | locus YDL185W, strain tfp1, active compounds read low 0.944 | locus YDL192W, strain arf1, active compounds read low 0.981 | locus YDR001C, strain nth1, active compounds read low 1.01 | locus YDR069C, strain doa4, active compounds read low 0.991 | locus YDR101C, strain arx1, active compounds read low 0.991 | locus YDR137W, strain rgp1, active compounds read low 0.989 | locus YDR150W, strain NUM1, active compounds read low 1.01 | locus YDR159W, strain sac3, active compounds read low 0.94 | locus YDR162C, strain NBP2, active compounds read low 0.942 | locus YDR195W, strain ref2 1.03 | locus YDR297W, strain sur2, active compounds read low 0.986 | locus YDR318W, strain mcm21, active compounds read low 0.953 | locus YDR334W, strain swr1, active compounds read low 1.02 | locus YDR335W, strain msn5, active compounds read low 1.01 | locus YDR388W, active compounds read low 0.964 | locus YDR392W, strain spt3, active compounds read low 0.825 | locus YDR502C, strain sam2, active compounds read low 0.967 | locus YEL003W, strain gim4, active compounds read low 0.979 | locus YEL037C, strain rad23, active compounds read low 1.01 | locus YEL061C, strain CIN8 (second series), active compounds read low 1.01 | locus YEL061C, strain CIN8, active compounds read low 0.992 | locus YER015W, strain faa2, active compounds read low 0.995 | locus YER016W, strain bim1, active compounds read low 1 | locus YER110C, active compounds read low 0.927 | locus YER111C, strain swi4, active compounds read low 0.998 | locus YER155C, strain BEM2 (second series), active compounds read low 0.891 | locus YER155C, strain BEM2, active compounds read low 1 | locus YER167W, strain BCK2, active compounds read low 0.973 | locus YFR010W, strain ubp6, active compounds read low 0.998 | locus YGL078C, strain dbp3, active compounds read low 0.985 | locus YGL086W, strain mad1, active compounds read low 1 | locus YGL167C, strain pmr1, active compounds read low 1.01 | locus YGL173C, strain kem1, active compounds read low 0.997 | locus YGL227W, strain vid30, active compounds read low 0.999 | locus YGL240W, strain doc1, active compounds read low 0.972 | locus YGL248W, strain PDE1, active compounds read low 0.992 | locus YGL253W, strain hxk2, active compounds read low 1.02 | locus YGR078C, strain PAC10, active compounds read low 1.01 | locus YGR135W, strain pre9, active compounds read low 0.963 | locus YGR252W, strain gcn5, active compounds read low 0.904 | locus YHR013C, strain ard1, active compounds read low 1.02 | locus YHR027C, strain rpn1, active compounds read low 0.995 | locus YHR030C, strain SLT2, active compounds read low 0.98 and 1.04 | locus YHR079C, strain IRE1 (second series), active compounds read low 0.982 | locus YHR079C, strain IRE1, active compounds read low 1.01 | locus YHR094C, strain hxt1, active compounds read low 0.96 | locus YHR129C, strain ARP1, active compounds read low 0.991 | locus YHR142W, strain chs7, active compounds read low 1.01 | locus YHR200W, strain rpn10, active compounds read low 0.965 | locus YIL066C, strain RNR3, active compounds read low 0.92 | locus YIL073C, strain SPO22, active compounds read low 0.964 | locus YIL125W, strain kgd1, active compounds read low 0.987 | locus YIR030C, strain dcg1, active compounds read low 0.991 | locus YJL092W, strain hpr5, active compounds read low 1 | locus YJL095W, strain BCK1 (second series), active compounds read low 0.998 | locus YJL095W, strain BCK1, active compounds read low 1.03 and 1.06 | locus YJL115W, strain asf1, active compounds read low 1.02 | locus YJL129C, strain trk1, active compounds read low 1.03 | locus YJL134W, strain LCB3, active compounds read low 0.978 | locus YJL154C, strain vps35, active compounds read low 1.01 | locus YJL164C, strain tpk1, active compounds read low 0.987 | locus YJL166W, strain qcr8, active compounds read low 1 | locus YJL168C, strain set2, active compounds read low 0.984 | locus YJL187C, strain SWE1 (second series), active compounds read low 0.997 | locus YJL187C, strain SWE1, active compounds read low 1 | locus YJR043C, strain POL32, active compounds read low 0.941 | locus YJR066W, strain TOR1, active compounds read low 0.983 | locus YJR075W, strain HOC1, active compounds read low 1.01 | locus YKL009W, strain mrt4, active compounds read low 0.957 | locus YKL068W, active compounds read low 0.971 | locus YKL085W, strain MDH1 (second series), active compounds read low 0.987 | locus YKL085W, strain MDH1, active compounds read low 0.987 | locus YKL160W, strain elf1, active compounds read low 0.985 | locus YKL190W, strain CNB1, active compounds read low 1.01 | locus YKR001C, strain vps1, active compounds read low 0.966 | locus YKR026C, strain gcn3, active compounds read low 1.01 | locus YKR091W, strain srl3, active compounds read low 1.01 | locus YLL001W, strain dnm1, active compounds read low 0.958 | locus YLL026W, active compounds read low 1 | locus YLL041C, strain sdh2, active compounds read low 1.01 | locus YLR027C, strain aat2, active compounds read low 1 | locus YLR039C, strain RIC1, active compounds read low 1.02 | locus YLR058C, strain SHM2, active compounds read low 0.925 | locus YLR102C, strain apc9, active compounds read low 0.984 | locus YLR113W, strain HOG1, active compounds read low 0.967 | locus YLR221C, strain rsa3, active compounds read low 0.989 | locus YLR258W, strain gsy2, active compounds read low 1.01 | locus YLR262C, strain YPT6 (second series), active compounds read low 0.996 | locus YLR262C, strain YPT6, active compounds read low 1.01 | locus YLR268W, strain sec22, active compounds read low 1.01 | locus YLR320W, strain mms22, active compounds read low 0.988 | locus YLR330W, strain CHS5, active compounds read low 1 | locus YLR342W, strain FKS1 (second series), active compounds read low 0.935 | locus YLR342W, strain FKS1, active compounds read low 0.987 | locus YLR357W, strain rsc2, active compounds read low 0.993 | locus YLR370C, strain arc18, active compounds read low 1.01 | locus YLR371W, strain rom2, active compounds read low 0.965 | locus YLR384C, strain iki3, active compounds read low 1.03 | locus YLR418C, strain cdc73, active compounds read low 0.933 | locus YML016C, strain PPZ1, active compounds read low 0.976 | locus YML032C, strain rad52, active compounds read low 0.947 | locus YML120C, strain ndi1, active compounds read low 1 | locus YML124C, strain tub3, active compounds read low 0.99 | locus YMR058W, strain fet3, active compounds read low 1.01 | locus YMR078C, strain ctf18, active compounds read low 0.989 | locus YMR125W, strain sto1, active compounds read low 1.02 | locus YMR129W, active compounds read low 1 | locus YMR205C, strain PFK2, active compounds read low 0.992 | locus YMR223W, strain ubp8, active compounds read low 0.967 | locus YMR231W, strain pep5, active compounds read low 1.01 | locus YMR263W, strain SAP30, active compounds read low 1.01 | locus YMR307W, strain GAS1, active compounds read low 1.06 | locus YNL067W, strain RPL9B, active compounds read low 1.06 | locus YNL071W, strain lat1, active compounds read low 1.01 | locus YNL153C, strain GIM3, active compounds read low 1.01 | locus YNL183C, strain NPR1, active compounds read low 0.983 | locus YNL209W, strain ssb2, active compounds read low 0.994 | locus YNL233W, strain BNI4, active compounds read low 1.01 | locus YNL248C, strain rpa49, active compounds read low 1 | locus YNL250W, strain rad50, active compounds read low 0.98 | locus YNL271C, strain bni1, active compounds read low 0.99 | locus YNL298W, strain CLA4, active compounds read low 0.961 | locus YNL307C, strain MCK1, active compounds read low 0.969 | locus YNL322C, strain KRE1 (second series), active compounds read low 0.981 | locus YNL322C, strain KRE1, active compounds read low 0.994 | locus YNR049C, strain mso1, active compounds read low 1.01 | locus YNR052C, strain pop2, active compounds read low 0.981 | locus YOL012C, strain htz1 1.04 | locus YOL147C, strain pex11, active compounds read low 0.969 | locus YOR001W, strain rrp6, active compounds read low 0.986 | locus YOR061W, strain CKA2, active compounds read low 0.954 | locus YOR069W, strain VPS5, active compounds read low 0.986 | locus YOR070C, strain gyp1, active compounds read low 0.982 | locus YOR080W, strain dia2, active compounds read low 0.992 | locus YOR083W, strain WHI5, active compounds read low 0.977 | locus YOR106W, strain vam3, active compounds read low 0.989 | locus YOR136W, strain idh2, active compounds read low 0.976 | locus YOR144C, strain elg1, active compounds read low 0.98 | locus YOR184W, strain ser1, active compounds read low 0.941 | locus YOR231W, strain MKK1, active compounds read low 1.03 | locus YOR265W, strain rbl2, active compounds read low 1 | locus YOR270C, strain vph1, active compounds read low 1.02 | locus YOR290C, strain snf2, active compounds read low 0.984 | locus YOR316C, strain cot1, active compounds read low 0.982 | locus YPL051W, strain arl3, active compounds read low 0.979 | locus YPL078C, strain atp4, active compounds read low 0.98 | locus YPL106C, strain sse1, active compounds read low 1.01 | locus YPL240C, strain hsp82, active compounds read low 1.01 | locus YPL241C, strain CIN2, active compounds read low 0.983 | locus YPL256C, strain CLN2, active compounds read low 1.06 | locus YPR119W, strain clb2, active compounds read low 0.99 | locus YPR141C, strain kar3, active compounds read low 0.984 | locus YPR163C, strain tif3, active compounds read low 0.979 | locus YPR167C, strain met16, active compounds read low 0.974 | strain wtn01, active compounds read low 0.994
